Bioassay records as filed in PubChem.
Compounds with a hit are over-represented: about 0.9% of the library has one in this group of screens.
SRC3 TRFRET art – counter-screen for PPARgamma SRC-3 recruitment agonists: TR-FRET artefact. PPARgamma/SRC-3 format; hits give high values. TR-FRET ratio at 8 µM. 0.39% of 99,000 active
PPARg SRC-1 ag – promotes SRC-1 coactivator recruitment by human PPARgamma; P37231; PPARgamma-SRC-1 coactivator recruitment biochemical assay; activation, % at 8 µM; 0.41% of 200,000 active; AID 631; in the data active = activation above about 19%
PPARg SRC-3 ag – promotes SRC-3 coactivator recruitment by human PPARgamma. biochemical PPARgamma/SRC-3 coactivator recruitment assay. 0.26% of 200,000 active. P37231. activation, % at 8 µM; in the data active = activation above about 23%
SRC1 TRFRET art – TR-FRET artefact, counter-screen to PPARgamma/SRC-1 agonist assay. TR-FRET detection artefact counter-screen, emission ratio; hits give high values. TR-FRET ratio at 8 µM. 0.34% of 99,000 active; in the data active = TR-FRET ratio above about 2300
PPARg SRC-2 ag – promotes SRC-2 coactivator recruitment by human PPARgamma. 0.34% of 200,000 active. AID 1032. activation, % at 8 µM. P37231. PPARgamma LBD-SRC-2 recruitment, biochemical; in the data active = activation above about 22%
SRC2 TRFRET art – flags TR-FRET format artefacts in PPARgamma SRC-2 recruitment agonist screen; 0.4% of 200,000 active; TR-FRET ratio at 8 µM; TR-FRET artefact counter-screen; hits give high values
PPARg SRC2 ag – confirmation of agonists of SRC-2 recruitment by human PPARgamma | shares compounds with PPARg SRC-3 ag | biochemical SRC-2 recruitment by PPARgamma | activation, % at 8 µM | 52% of 790 active | AID 1297; in the data active = activation above about 22%
PPARg SRC1 ag – human PPARgamma SRC-1 recruitment agonism, confirmation | shares compounds with PPARg SRC-3 ag | PPARgamma–SRC-1 coactivator recruitment biochemical assay | activation, % at 8 µM | 43% of 790 active | AID 1300; in the data active = activation above about 20%
PPARg SRC3 ag – human PPARgamma SRC-3 recruitment agonism, confirmation | shares compounds with PPARg SRC-3 ag | biochemical PPARgamma-SRC-3 coactivator recruitment, agonist mode | activation, % at 8 µM | 29% of 790 active; in the data active = activation above about 24%
Target sequence (P37231 whole entry, looked up): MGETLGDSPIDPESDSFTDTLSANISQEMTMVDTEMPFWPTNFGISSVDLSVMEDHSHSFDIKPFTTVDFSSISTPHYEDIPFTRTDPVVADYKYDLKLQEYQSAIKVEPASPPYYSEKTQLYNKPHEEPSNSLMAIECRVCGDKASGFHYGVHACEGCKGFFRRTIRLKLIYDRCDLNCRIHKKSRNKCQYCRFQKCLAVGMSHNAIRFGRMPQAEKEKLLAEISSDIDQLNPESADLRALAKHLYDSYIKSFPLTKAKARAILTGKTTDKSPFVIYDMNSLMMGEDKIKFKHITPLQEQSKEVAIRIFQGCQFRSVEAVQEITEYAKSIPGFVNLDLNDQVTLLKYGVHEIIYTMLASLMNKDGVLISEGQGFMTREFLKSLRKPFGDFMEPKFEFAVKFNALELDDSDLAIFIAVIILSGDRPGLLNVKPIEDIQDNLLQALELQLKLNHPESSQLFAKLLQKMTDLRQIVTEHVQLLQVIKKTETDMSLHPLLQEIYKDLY
Target sequence (Q9Y6Q9 whole entry, looked up): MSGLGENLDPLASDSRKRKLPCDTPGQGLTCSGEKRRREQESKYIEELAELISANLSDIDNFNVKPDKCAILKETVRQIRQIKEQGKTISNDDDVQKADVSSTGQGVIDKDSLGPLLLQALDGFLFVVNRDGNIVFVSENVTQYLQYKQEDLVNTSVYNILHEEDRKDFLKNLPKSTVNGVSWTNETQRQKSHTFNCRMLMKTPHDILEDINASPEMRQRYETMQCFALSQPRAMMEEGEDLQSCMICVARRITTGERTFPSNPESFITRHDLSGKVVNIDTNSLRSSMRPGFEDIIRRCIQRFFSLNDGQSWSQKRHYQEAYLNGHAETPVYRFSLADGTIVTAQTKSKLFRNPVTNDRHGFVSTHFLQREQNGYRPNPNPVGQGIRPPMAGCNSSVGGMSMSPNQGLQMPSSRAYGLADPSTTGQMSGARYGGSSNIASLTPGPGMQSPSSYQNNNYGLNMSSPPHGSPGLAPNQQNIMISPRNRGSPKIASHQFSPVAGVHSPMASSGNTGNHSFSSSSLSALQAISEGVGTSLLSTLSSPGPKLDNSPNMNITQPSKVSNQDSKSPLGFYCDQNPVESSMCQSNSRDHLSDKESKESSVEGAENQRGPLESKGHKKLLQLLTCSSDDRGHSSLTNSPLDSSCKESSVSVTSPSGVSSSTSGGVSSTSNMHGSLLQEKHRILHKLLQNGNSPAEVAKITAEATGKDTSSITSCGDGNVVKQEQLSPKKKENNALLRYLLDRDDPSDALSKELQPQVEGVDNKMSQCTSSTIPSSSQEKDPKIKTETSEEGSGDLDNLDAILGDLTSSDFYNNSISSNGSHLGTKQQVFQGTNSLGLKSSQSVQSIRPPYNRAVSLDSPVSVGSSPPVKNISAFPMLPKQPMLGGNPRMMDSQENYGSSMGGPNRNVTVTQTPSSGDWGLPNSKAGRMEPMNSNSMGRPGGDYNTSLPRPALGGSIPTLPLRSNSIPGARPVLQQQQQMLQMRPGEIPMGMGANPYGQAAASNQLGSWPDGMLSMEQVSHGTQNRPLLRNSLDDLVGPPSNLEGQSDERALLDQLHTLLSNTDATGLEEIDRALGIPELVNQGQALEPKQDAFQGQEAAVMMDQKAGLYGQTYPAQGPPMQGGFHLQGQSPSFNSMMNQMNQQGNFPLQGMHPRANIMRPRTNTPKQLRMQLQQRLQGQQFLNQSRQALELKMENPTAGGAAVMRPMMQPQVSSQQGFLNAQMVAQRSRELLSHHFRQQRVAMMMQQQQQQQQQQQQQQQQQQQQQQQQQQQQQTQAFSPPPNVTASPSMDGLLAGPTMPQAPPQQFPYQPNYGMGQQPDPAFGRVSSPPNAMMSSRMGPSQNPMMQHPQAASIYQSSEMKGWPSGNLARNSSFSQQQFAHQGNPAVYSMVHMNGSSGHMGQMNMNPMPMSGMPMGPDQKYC
Large screens that a line does not name were inactive (follow-up assays come after a bar, where shown). Cut-off read from the data, not from the text of the source, unless noted: active = TR-FRET ratio above about 2000; inactive = the rest.

Cc1cccc(-n2c(-c3ccco3)n[nH]c2=S)c1	SRC3 TRFRET art 2283, PPARg SRC-1 ag 25, PPARg SRC-3 ag 23, SRC1 TRFRET art 2623, PPARg SRC-2 ag 28, SRC2 TRFRET art 2124 | PPARg SRC2 ag 35 | PPARg SRC1 ag 25 | PPARg SRC3 ag 26
CC[n+]1ccc(/C=C/c2ccc(N(C)C)cc2)c2ccccc21	SRC3 TRFRET art 4546, PPARg SRC-1 ag 149, PPARg SRC-3 ag 125, SRC1 TRFRET art 4146, PPARg SRC-2 ag 109, SRC2 TRFRET art 4436 | PPARg SRC2 ag 160 | PPARg SRC1 ag 119 | PPARg SRC3 ag 105
COc1ccccc1-c1n[nH]c(=S)o1	PPARg SRC-1 ag 36.1, PPARg SRC-3 ag 58.7, PPARg SRC-2 ag 48.1, SRC2 TRFRET art 2562 (no result: SRC3 TRFRET art, SRC1 TRFRET art) | PPARg SRC2 ag 45.7 | PPARg SRC1 ag 34.8 | PPARg SRC3 ag 30.5
Cn1c(=S)[nH]c2scc(-c3cccs3)c2c1=O	SRC3 TRFRET art 2495, PPARg SRC-1 ag 50, PPARg SRC-3 ag 27, SRC1 TRFRET art 3197, PPARg SRC-2 ag 42, SRC2 TRFRET art 2702 | PPARg SRC2 ag 57 | PPARg SRC1 ag 41 | PPARg SRC3 ag 37
CCC(NC(=O)c1ccccc1NC(=O)c1ccco1)C(=O)NC1CCCCC1 (configuration not stated)	PPARg SRC-2 ag 25, SRC2 TRFRET art 2076 (no result: SRC3 TRFRET art, SRC1 TRFRET art) | PPARg SRC2 ag inactive | PPARg SRC1 ag inactive | PPARg SRC3 ag inactive
C/C(CC(=O)Nc1c(C)cc(C)cc1C)=N\NC(=O)c1cnccn1	none
O=C(Nc1nc2c(s1)CN(Cc1ccccc1)CC2)c1cccc(S(=O)(=O)N2CCc3ccccc32)c1	PPARg SRC-1 ag 36.9, PPARg SRC-3 ag 38.6, SRC2 TRFRET art 4126 (no result: SRC3 TRFRET art, SRC1 TRFRET art) | PPARg SRC2 ag 50.0 | PPARg SRC1 ag 41.1 | PPARg SRC3 ag 30.0
CCC(C)(C)c1ccc(OCCN2C(=O)NC(C)(C)C2=O)cc1	none (no result: SRC3 TRFRET art, SRC1 TRFRET art)
COc1ccc(-c2cnc[nH]2)cc1	none
S=C(c1cn(CCOc2ccccc2)c2ccccc12)N1CCCC1	none (no result: SRC3 TRFRET art, SRC1 TRFRET art)
COc1cccc(OC)c1C(=O)Nc1nnc(-c2cccs2)s1	SRC3 TRFRET art 2204, PPARg SRC-1 ag 30.8, SRC1 TRFRET art 2546, PPARg SRC-2 ag 28.4 | PPARg SRC2 ag 27.2 | PPARg SRC1 ag 21.5 | PPARg SRC3 ag inactive
Cc1ccc2nc(N3CCN(S(=O)(=O)c4ccc5c(c4)OCCO5)CC3)c(C#N)cc2c1	PPARg SRC-1 ag 31, PPARg SRC-3 ag 45, PPARg SRC-2 ag 22, SRC2 TRFRET art 3423 (no result: SRC3 TRFRET art, SRC1 TRFRET art) | PPARg SRC2 ag inactive | PPARg SRC1 ag inactive | PPARg SRC3 ag inactive
O=c1c(O)c(-c2ccc(O)cc2O)oc2cc(O)cc(O)c12	PPARg SRC-1 ag 23 | PPARg SRC2 ag inactive | PPARg SRC1 ag inactive | PPARg SRC3 ag inactive
O=C(NCc1nc2ccccc2[nH]1)c1ccc(S(=O)(=O)N2CCOCC2)cc1	none (no result: SRC3 TRFRET art, SRC1 TRFRET art)
O=c1c2cn[nH]c2[nH]c(=S)n1-c1cccc2ccccc12	SRC3 TRFRET art 2082, SRC1 TRFRET art 2560, PPARg SRC-2 ag 24, SRC2 TRFRET art 2219 | PPARg SRC2 ag 24 | PPARg SRC1 ag inactive | PPARg SRC3 ag inactive
COc1ccc(OC)c(C2C(C(=O)c3cc4ccccc4o3)=C(O)C(=O)N2c2cc(C)on2)c1 (configuration not stated)	PPARg SRC-1 ag 19, PPARg SRC-2 ag 22, SRC2 TRFRET art 2296 (no result: SRC3 TRFRET art, SRC1 TRFRET art) | PPARg SRC2 ag 28 | PPARg SRC1 ag 21 | PPARg SRC3 ag inactive
CCOc1ccc(CCNC(=O)CSc2nnnn2C)cc1OCC	none
Cc1nnc(SCC(=O)Nc2ccc(S(=O)(=O)N3CCCC3)cc2)n1N	none (no result: SRC3 TRFRET art, SRC1 TRFRET art)
COc1ccc(C(C(=O)NCC2CCCO2)N(C(=O)CNC(=O)c2cccs2)c2ccc(C(C)=O)cc2)cc1OC (configuration not stated)	none
Cc1ccc(-c2csc(NC(=O)c3cccc(S(=O)(=O)N4CCN(C)CC4)c3)n2)cc1	none
CCOc1ccc(OCCCCn2cnc3ccccc3c2=O)cc1	none
COc1ccc(Nc2nc(N)nc(CN3CCN(c4ccc(F)cc4)CC3)n2)cc1	PPARg SRC-1 ag 24, SRC1 TRFRET art 2427 | PPARg SRC2 ag inactive | PPARg SRC1 ag inactive | PPARg SRC3 ag inactive
COc1ccc2[nH]c3c(=S)nc[nH]c3c2c1	SRC3 TRFRET art 2527, PPARg SRC-1 ag 26.4, PPARg SRC-3 ag 23.2, SRC1 TRFRET art 2593, PPARg SRC-2 ag 33.6, SRC2 TRFRET art 2492 | PPARg SRC2 ag inactive | PPARg SRC1 ag inactive | PPARg SRC3 ag inactive
Cc1cc(C)c2c(=O)[nH]c(SCC(=O)NCc3ccccc3)nc2n1	none (no result: SRC3 TRFRET art, SRC1 TRFRET art)
Cn1nnnc1SCC(=O)Nc1cc(S(=O)(=O)N2CCCC2)ccc1Cl	none
Cc1ccnc(NS(=O)(=O)c2ccc(NC(=O)CSc3nc(-c4ccccc4)cc(=O)[nH]3)cc2)n1	none
CCCCn1c(=S)[nH]c2c(oc3ccc(Cl)cc32)c1=O	PPARg SRC-1 ag 22 (no result: SRC3 TRFRET art, SRC1 TRFRET art) | PPARg SRC2 ag inactive | PPARg SRC1 ag inactive | PPARg SRC3 ag inactive
CCOc1ccccc1-c1c2cc(O)c(=O)cc-2oc2cc(O)c(O)cc12	none
O=C(CNc1ccc(Br)cc1)NNC1=NCCC1	none
Cc1cc(-c2cccc(Br)c2)c(C#N)c(N)n1	PPARg SRC-1 ag 22, SRC1 TRFRET art 2711, PPARg SRC-2 ag 25 | PPARg SRC2 ag inactive | PPARg SRC1 ag inactive | PPARg SRC3 ag inactive
N#CC1=C2SCN(Cc3ccccc3)CN2C(=O)CC1c1cccs1 (configuration not stated)	PPARg SRC-3 ag 26, PPARg SRC-2 ag 23, SRC2 TRFRET art 2063 (no result: SRC3 TRFRET art, SRC1 TRFRET art) | PPARg SRC2 ag 23 | PPARg SRC1 ag inactive | PPARg SRC3 ag inactive
Oc1ccc(Cl)cc1CNc1ccc(Br)cn1	PPARg SRC-1 ag 23.4 (no result: SRC3 TRFRET art, SRC1 TRFRET art) | PPARg SRC2 ag inactive | PPARg SRC1 ag inactive | PPARg SRC3 ag inactive
O=C(CSc1nnc(COc2cccc3cccnc23)o1)N1CCc2ccccc21	PPARg SRC-1 ag 20 (no result: SRC3 TRFRET art, SRC1 TRFRET art) | PPARg SRC2 ag inactive | PPARg SRC1 ag inactive | PPARg SRC3 ag inactive
CCCCOC(=O)C(C)Nc1n[nH]c(=S)[nH]c1=O (configuration not stated)	PPARg SRC-3 ag 26 (no result: SRC3 TRFRET art, SRC1 TRFRET art) | PPARg SRC2 ag 27 | PPARg SRC1 ag 27 | PPARg SRC3 ag inactive
O=C(Nc1nnc(-c2ccco2)s1)C1CCN(S(=O)(=O)c2ccc(Cl)cc2)CC1	PPARg SRC-1 ag 34, PPARg SRC-3 ag 36 (no result: SRC3 TRFRET art, SRC1 TRFRET art) | PPARg SRC2 ag 24 | PPARg SRC1 ag inactive | PPARg SRC3 ag inactive
O=C(OCn1ncc(Br)c(Br)c1=O)c1ccc(F)cc1	PPARg SRC-1 ag 22, PPARg SRC-3 ag 44, PPARg SRC-2 ag 37, SRC2 TRFRET art 2296 (no result: SRC3 TRFRET art, SRC1 TRFRET art) | PPARg SRC2 ag 43 | PPARg SRC1 ag 29 | PPARg SRC3 ag 31
COc1ccc(-n2c(O)c(C=Nc3ccccc3)c3ccccc3c2=O)cc1	none
CC(=O)Nc1nnc(CCS(=O)(=O)c2ccc(C)c(C)c2)s1	none
